Bioassay records deposited in PubChem by National Center for Advancing Translational Sciences (NCATS).
Sampled rows, rich in hits. Any-hit rate of the full collection: about 19%.
IL-1B inflam inh: blocks inflammasome-driven IL-1 beta release; hit rate 4.7% among 360,000; AID 743279; THP-1 LPS/ATP IL-1B secretion, AlphaLISA, 16 h; stronger effect = lower value; activity change, % at 57.5 µM; in the data active = activity change below about -50%; inconclusive = mostly about -30% to -49%
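Secreted IL-1B measured by AlphaLISA bead assay after 16 h compound exposure of THP-1 cells; compounds (final up to 57.5 uM) added 1 h before LPS (250 ng/mL) and ATP (1.25 mM) stimulation; lower signal means less secretion.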
TDP1 cell noCPT: qHTS for Inhibitors of human tyrosyl-DNA phosphodiesterase 1 (TDP1): qHTS in cells in absence of CPT; DT40 Tdp1-/- hTDP1 cells, no CPT, ATP luminescence, 48 h; Potency, µM (doses to about 46.2 µM), most hits filed as inhibitors; hit rate 15% among 420,000; also: nearly all actives have a fitted effect of over 55% in size
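Readout: luminescence from CellTiter-Glo after 30 min in the dark at RT. Cells: DT40 Tdp1-/- with stable hTDP1, 400/well. Exposure: compounds alone, ≥48 hr, 37 °C.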
HepG2 tox: HepG2 cytotoxicity, counter-screen for TGF-b inhibitors | hit rate 0.76% among 410,000 | HepG2 CAGA-GFP viability, ATP luminescence, 18 h | AID 588856 | Potency, µM (doses to about 46.1 µM), most hits filed as cytotoxic
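CellTiter-Glo luminescence gave cytotoxicity after 18 hours at 37 degrees C. The cells were HepG2 CAGA-GFP in 1% FBS DMEM, stimulated with 500 pg/mL TGF-beta after compound addition. %Activity was normalised to no-cell wells (complete cell-killing) and DMSO (no toxicity), and curves were fitted and classified.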
TGFb inhibitor: blocks TGF-b signaling; HepG2 CAGA-GFP TGF-b/SMAD3 reporter, GFP fluorescence, 18 h; TGF-beta stimulated, 500 pg/mL final; hit rate 1.2% among 410,000; Potency, µM (top dose mostly 46.1 µM), actives largely listed as inhibitors; also: nearly all actives have a fitted effect of over 65% in size
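HEPG2 CAGA-GFP cells (1000/well, DMEM with 1% FBS) were pre-incubated 2 h at 37 degrees C, given compound by pin tool, then stimulated with TGF-beta at 500 pg/mL final for 18 h before per-cell GFP fluorescence imaging.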
DT40 TDP1 CPT: DT40-hTDP1 cell growth loss with CPT. AID 686979. hit rate 12% among 420,000. Potency, µM (highest dose often 46.2 µM), actives largely listed as inhibitors. chicken DT40 Tdp1-/-;hTDP1 cells + 20 nM CPT, ATP luminescence, 48 h; also: nearly all actives have a fitted effect of over 55% in size
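Chicken DT40 Tdp1-/- cells stably complemented with human TDP1 were seeded at 400 cells/well in medium containing 20 nM camptothecin, exposed to pin-transferred compounds, and grown at 37 °C for at least 48 hr. Viability was read as ATP luminescence.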
S-ASM inh: blocks human secretory acid sphingomyelinase. placental ASM, HMU-PC fluorogenic substrate, 60 min. Potency, µM (series often up to 57.5 µM), usual class: inhibitors. hit rate 0.006% among 340,000. AID 504937
Target sequence (P17405 47-631 limits assumed): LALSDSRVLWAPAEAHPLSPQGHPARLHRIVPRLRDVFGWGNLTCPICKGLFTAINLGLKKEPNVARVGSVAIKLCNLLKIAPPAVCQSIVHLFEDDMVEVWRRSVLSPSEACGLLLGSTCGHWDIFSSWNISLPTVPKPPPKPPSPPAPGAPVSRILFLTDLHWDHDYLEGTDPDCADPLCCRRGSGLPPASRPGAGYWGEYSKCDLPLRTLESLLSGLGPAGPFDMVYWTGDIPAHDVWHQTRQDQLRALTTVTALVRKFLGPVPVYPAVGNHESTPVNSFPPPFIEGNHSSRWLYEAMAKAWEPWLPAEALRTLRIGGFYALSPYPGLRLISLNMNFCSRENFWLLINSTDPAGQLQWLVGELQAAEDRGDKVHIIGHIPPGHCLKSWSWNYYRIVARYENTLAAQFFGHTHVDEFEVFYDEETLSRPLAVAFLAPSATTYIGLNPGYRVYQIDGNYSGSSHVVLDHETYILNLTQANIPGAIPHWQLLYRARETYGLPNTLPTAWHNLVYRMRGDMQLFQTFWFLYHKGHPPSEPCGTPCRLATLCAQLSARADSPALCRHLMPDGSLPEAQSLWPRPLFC
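qHTS format. ASM enzyme prepared from human placenta hydrolyses the fluorogenic substrate HMU-PC0 (9 uM final) over 60 min at 37 °C after a 10 min compound preincubation.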
Numbers stand for hits; i = inactive; ? = inconclusive; nt = no result given; [ ] = dose if it differs, or a comment. Unless noted, calls follow the shape of the dose curve; as a rule, active = well fitted curve in the direction sought with a large enough effect; inconclusive = small, poorly fitted or top-dose-only effect, or another doubt; inactive = no such curve, though single readings can be large; an effect the other way counts as inactive or inconclusive.

SMILES	IL-1B inflam inh	TDP1 cell noCPT	HepG2 tox	TGFb inhibitor	DT40 TDP1 CPT	S-ASM inh
CC(=O)c1c(C)[nH]c(C(=O)N2CCN(C(=O)c3ccco3)CC2)c1C	i	i	i	i	i	i
O=S(=O)(Nc1nc2ccccc2nc1N1CCc2ccccc2C1)c1ccc(Br)cc1	i	18µM	i	i	?	i
O=S1(=O)c2ccc(Br)cc2N2CCC[C@@H]2CN1C1CC1	i	?	i	i	?	i
Cc1cc(/C=C/c2ccnc3ccccc23)ccc1N(C)C	nt	5.6µM	i	i	5.6µM	nt
Cc1ccc(-c2noc(C3CCCN(C(=O)c4ccc(C(C)(C)C)cc4)C3)n2)o1 (stereo unspecified)	i	18.4µM	i	i	?	i
Cc1cc(C)c(S(=O)(=O)NCCc2ccncc2)c(C)c1	i	i	i	i	i	i
CCn1c(CC(=O)Nc2ccccc2C)nnc1SCC(=O)NC1CCCC1	i	i	i	i	i	i
CCCCn1c(=O)c2oc3ccccc3c2n(CC(=O)Nc2ccc(CC)cc2)c1=O	nt	?	i	i	13µM	nt
COc1ccc(NC(=O)CSc2nnc(C3CC3)n2N)cc1	i	i	i	i	i	i
CCn1cc(/C=C/c2cc[n+](C)cc2)c2ccccc21	i	1µM	i	i	0.33µM	?
NCCCNc1ccc([N+](=O)[O-])cc1C(F)(F)F	-51	13µM	i	i	i	i
O=C(/C=C/c1ccc([N+](=O)[O-])cc1)N(c1ccccn1)C1CCCCC1	i	?	i	?	?	i
CN(CC(=O)Nc1ccc(Cl)c(C(F)(F)F)c1)C(=O)CCN1C(=O)C2CCCCC2C1=O (stereo unspecified)	i	23.1µM	i	i	23.1µM	nt
CCc1nc2n(n1)C(O)c1cc([N+](=O)[O-])ccc1S2 (stereo unspecified)	i	i	i	i	i	i
CC1CCCCN1CCNC(=O)c1ccc2c(c1)N(Cc1cccc(Cl)c1)C(=O)c1ccccc1S2(=O)=O (stereo unspecified)	?	?	i	i	?	nt
O=C(Nc1ccccc1C(F)(F)F)C1(S(=O)(=O)c2ccc(Cl)cc2)CC1	nt	i	i	i	i	nt
Cc1nc2c(C#N)c(-c3ccc(Cl)cc3)ccn2n1	i	i	i	i	i	i
Nc1cc(C(=O)OCC(=O)Nc2ccc(N3CCOCC3)cc2)ccc1Cl	i	i	i	i	i	i
CCCn1c(-c2ccc(F)cc2)cnc1SCC(=O)O	i	i	i	i	i	i
COc1nnc(-c2ccc(N3CCCCC3)c(NC(=O)c3ccccc3Cl)c2)c2ccccc12	nt	6.51µM	i	?	6.51µM	nt
Cc1ccc(NC(=O)CN(C)CC(=O)Nc2cccc(F)c2)cc1S(=O)(=O)N1CCCCCC1	-77	?	i	?	?	i
CCOc1cccc(C2CC(=O)Nc3cc4c(cc32)OCCO4)c1 (stereo unspecified)	nt	5.8µM	i	i	5.2µM	nt
O=C(c1cccnc1)N1CCN(c2c(Cl)cccc2[N+](=O)[O-])CC1	i	8.2µM	i	i	i	i
Cn1ccc2c(-c3ccc(CO)cc3)cc3c(c21)C1CCC3C1 (stereo unspecified)	i	?	i	i	18.4µM	nt
CCOC(=O)[C@]12CCCC=C1N(CCC1=CCCCC1)C(=O)[C@H](CC(=O)NCc1ccc(OC)c(OC)c1)C2	i	15µM	nt	nt	15µM	nt
COCCn1c(=NC(=O)CSCC(=O)NC2CCCCC2)sc2cc(OC)ccc21	i	21µM	i	i	23µM	i
Cc1cc(CNC(=O)c2cnn(-c3nccc(-c4cc(C)sc4C)n3)c2C2CC2)on1	nt	?	nt	nt	16µM	nt
CCC1CN(C(=O)Nc2ccccc2F)c2cc(C)ccc2O1 (stereo unspecified)	nt	?	i	i	?	nt
